Screens deposited in PubChem by National Center for Advancing Translational Sciences (NCATS).
GLA inh pH 4.5 = inhibitors of human alpha-galactosidase A at pH 4.5 | purified enzyme, 4-MU-alpha-Gal fluorescence, pH 4.5 | AID 1467 | 230,000 tested, under 10 active | activity change, negative = inhibition, % at 105 µM | P06280;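 also: 0% = full activity with enzyme and -100% = basal without enzyme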
GAA inhib = inhibitors of human lysosomal alpha-glucosidase | AID 1466 | purified human GAA, 4-MU-alpha-glucoside fluorescence | 200,000 compounds, 0.005% hits | Potency, µM (titrated, usually from 76.9 µM), without a hit: at the highest dose activity change, negative = inhibition, usual class: inhibitors;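 also: potency is read from the fitted curve at half-maximal effect; plate controls were uninhibited enzyme wells for no effect and no-enzyme background for full effect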
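Compounds are titrated up to 77 uM against 4 nM human enzyme. Substrate 4-methylumbelliferyl-alpha-D-pyranoside (400 uM) reacts 20 min at room temperature in pH 5.0 buffer; liberated 4-methylumbelliferone is read at 440 nm.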
GAA glycogen = alters human alpha-glucosidase cleavage of glycogen. 300,000 compounds, 0.38% hits. P10253. recombinant GAA, glycogen substrate, Amplex Red glucose oxidase fluorescence. Potency, µM (top dose mostly 76.4 µM), for inactives: at the highest dose activity change, negative = inhibition, hits mostly inhibitors. AID 2100;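 also: potency is read from the fitted curve at half-maximal effect; 0% = full enzyme reaction and -100% = no-enzyme basal signal; the screen sought inhibitors and activators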
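Natural-substrate format: glycogen cleavage by 4 nM human enzyme, glucose read by Amplex Red coupling (Ex 573, Em 610 nm). Normalized to enzyme and no-enzyme controls.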
GAA spleen mod = inhibitors or activators of human alpha-glucosidase in spleen homogenate; P10253; human spleen homogenate, 4-MU-alpha-glucoside fluorescence; Potency, µM (titrated, usually from 79.9 µM), for the others: at the highest dose activity change, negative = inhibition, actives largely listed as inhibitors; 240,000 compounds, 0.006% hits;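 also: potency is read from the fitted curve at half-maximal effect; 0% = enzyme with vehicle and -100% = no enzyme basal signal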
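AC50 values come from Hill-equation fits of concentration-response data, normalized to no-enzyme and full-activity controls. Enzyme source: 1 ug human spleen homogenate; 1 mM fluorogenic 4-MU glucoside, pH 5.0 citrate buffer, 37 C, 40 min.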
GLA spleen mod = inhibits or activates alpha-galactosidase in human spleen homogenate; Potency, µM (highest dose often 80 µM), without a hit: at the highest dose activity change, negative = inhibition, hits mostly inhibitors; human spleen homogenate, 4MU-alpha-Gal fluorescence, 40 min; P06280; 240,000 compounds, 0.008% hits; AID 2107;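 also: potency is read from the fitted curve at half-maximal effect; 0% = enzyme with vehicle and -100% = no enzyme basal signal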
Target sequence (P06280 32-429 limits assumed): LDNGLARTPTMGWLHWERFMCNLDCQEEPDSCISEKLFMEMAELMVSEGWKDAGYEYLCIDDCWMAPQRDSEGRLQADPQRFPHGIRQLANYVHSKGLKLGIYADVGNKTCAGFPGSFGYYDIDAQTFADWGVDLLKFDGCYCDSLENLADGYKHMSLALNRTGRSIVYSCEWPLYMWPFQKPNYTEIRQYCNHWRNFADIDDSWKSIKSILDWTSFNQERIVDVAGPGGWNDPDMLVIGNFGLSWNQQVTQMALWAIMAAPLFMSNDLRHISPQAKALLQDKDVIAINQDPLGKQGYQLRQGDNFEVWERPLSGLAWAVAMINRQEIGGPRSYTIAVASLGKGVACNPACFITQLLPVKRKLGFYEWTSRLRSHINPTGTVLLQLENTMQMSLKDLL
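Spleen homogenate 1 ug + cpd (titration) + 4-MU-alpha-D-galactopyranoside 1 mM; 37C 40 min; 50 mM citrate/phosphate pH 5.0, 0.01% Tween-20; stop pH 10; fluorescence 365/440; AC50 via Hill.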
Numbers without * were called inactive; ? = inconclusive; / = no result given; [ ] = another dose, or the depositor's remark. Only some compounds are listed: those with a hit (about 0.4% of all), similar ones and a draw of the others. Calls follow the shape of the dose curve; as a rule, active = well fitted curve in the direction sought with a large enough effect; inconclusive = small, poorly fitted or top-dose-only effect, or another doubt; inactive = no such curve, though single readings can be large; an effect the other way counts as inactive or inconclusive.

SMILES | GLA inh pH 4.5 | GAA inhib | GAA glycogen | GAA spleen mod | GLA spleen mod
COc1cc(/C=N/NC(=O)C(=O)/C=C2\NC(C)(C)Cc3ccccc32)ccc1O | -29 | / | 35µM* | 12% | -11%
Cc1cc(C)n(-c2nc3cc(Cl)ccc3nc2N2CCN(c3ccccc3F)CC2)n1 | / | / | -10%[76.3 µM] | / | /
CCCC[C@H](NC(=O)[C@H](CC(C)C)NC(=O)[C@@H](Cc1c[nH]c2ccccc12)NC(=O)[C@H](Cc1ccccc1)NC(=O)[C@@H](Cc1c[nH]c2ccccc12)NC(=O)[C@H](CC(N)=O)NC(=O)[C@@H](Cc1c(Cl)cccc1Cl)NC(=O)[C@@H]1CCCN1C(=O)[C@H](Cc1ccccn1)NC(=O)[C@@H]1CCCN1C(=O)[C@H](N)CCCCNC(=O)c1cccnc1)C(N)=O | / | / | / | 8% | -3%
Nc1ncnc2c1ncn2[C@@H]1O[C@H](COP(=O)(O)OP(=O)(O)OC[C@H]2OC(O)[C@H](O)[C@@H]2O)[C@@H](O)[C@H]1O (some centres undefined) | / | / | / | 4% | 7%
O=C(NC1=NCCS1)C1Cc2ccccc2CN1C(=O)c1ccccc1 (centres undefined) | -4 | -10% | 4µM* | -1% | 11%
COC(=O)/C=C/c1cccc(N(Cc2ccc(-c3ccc(N(C)C)cc3)cc2)C(=O)C2CCCCC2)c1 | / | / | / | -10% | 7%
O=C1NC(=O)/C(=C\c2ccc(O)cc2O)S1 | 1 | ? | 2.8µM* | -14% | -3%
COc1c(O)cc2c(=O)oc3c(OC)c(O)cc4c(=O)oc1c2c34 | -1 | / | / | -2% | 7%
NC(=O)c1ccc2nc(-c3ccc(Oc4ccc(Cl)cc4)cc3)[nH]c2c1 | / | / | / | -2% | -8%
Cc1nnc(N/N=C/c2cc([N+](=O)[O-])c(N3CCC(C)CC3)cc2N2CCC(C)CC2)n1N | -11 | ? | 31µM* | -7% | 1%
COC(=O)C1=C(C(=O)OC)[C@@H]2N(C)c3ccc(OC)cc3[C@@]23C[C@@H](C(=O)OC)N(S(=O)(=O)c2c(C)noc2C)C3=N1 | 7 | / | / | 9%[17.4 µM] | 7%[17.5 µM]
COC(=O)[C@@H]1CC[C@H](C)[C@@H](c2ccc(C)cc2)N1C(=O)c1ccc(/C=N\O[C@@H](C)CN2CCCc3nc(C)c(C)cc32)cc1 | / | / | / | 9%[17.4 µM] | 5%[17.5 µM]
Nc1ccc2c(c1)OC1(CCCC1)O2 | -3 | 14% | 31µM* | -12% | 2%
Clc1cccc(-c2nc3ccccn3c2Nc2ccc3c(c2)OCCO3)c1 | / | / | 4µM* | / | /
COC(=O)C1CSc2[nH]c(=O)sc2C1c1ccc(O)c(OC)c1 (centres undefined) | -14 | 0% | 16µM* | 3% | -12%
Fc1ccc(CNc2ccc(N3CCN(Cc4ccccc4)CC3)cc2)cc1 | / | / | 8.9µM* | / | /
Cc1cc(=O)[nH]c2ccc(S(=O)(=O)Nc3ccc(O)cc3)cc12 | / | / | 7.1µM* | / | /
Cc1cc(=O)[nH]c2ccc(S(=O)(=O)Nc3ccccc3)cc12 | / | / | 0%[76.3 µM] | / | /
COc1ccc(/C=N/Nc2nccnc2Cl)c(OC)c1 | -1 | 7% | ? | -5% | -25%
C=CCNC(=S)NNc1nc(Nc2ccccc2)nc(N2CCCCC2)n1 | -9 | 8% | 16µM* | -9% | -25%
Cc1ccccc1Nc1c(-c2ccccn2)nc2ccccn12 | -3 | -2% | ? | -1% | -1%
COC(=O)c1[nH]c2ccc(C)cc2c1NS(=O)(=O)c1ccc(F)c(C)c1 | 0 | 3% | 18µM* | 6% | 11%
Cc1c(N=Cc2ccc(-c3ccc(Cl)cc3)o2)c(=O)n(-c2ccccc2)n1C | -1 | -7% | -11% | 2% | -7%
OCC1CCCN(C(=S)Nc2ccc(Nc3ccccc3)cc2)C1 (centres undefined) | 3 | -12% | 25µM* | -8% | 2%
O=C(NNC(=S)NC1CCCCC1)c1cccs1 | 9 | -2% | ? | -8% | 12%
SMILES | GLA inh pH 4.5 | GAA inhib | GAA glycogen | GAA spleen mod | GLA spleen mod
CNC(=S)NCCCCc1cnc[nH]1 | / | / | / | -2% | 5%
O=C(CSc1cn(CCNC(=O)c2cccc(C(F)(F)F)c2)c2ccccc12)Nc1ccc2c(c1)OCCO2 | / | / | 35µM* | / | /
COc1cccc(CSc2nc(-c3ccccc3F)nc3c2Cc2c(CO)cnc(C)c2O3)c1 | / | / | 10%[76.3 µM] | / | /
CC(=O)N1CCN(c2ccc(NCc3cccs3)cc2)CC1 | 4 | -9% | 40µM* | 0% | 6%
COc1cc(/C=N/Nc2nc3ccccc3[nH]c2=O)ccc1O | -9 | -7% | ? | / | -2%
Cn1c(-c2ccc3c(c2)OCO3)cnc1NCc1ccccc1 | 4 | 8% | ? | -1% | 2%
O=CN1CCc2c([nH]c3ccccc23)C1c1cccc2cccnc12 (centres undefined) | 1 | / | / | 1% | 4%
